The list is not random: actives were taken first. Their share in the collection is about 28%.
CYP2C19 activ = cytochrome P450 2C19 (human) activation; recombinant CYP2C19, luciferin-H EGE luminescence; stronger effect = higher value; 0 = fully inhibited enzyme, 1 = untreated enzyme; 96,000 tested, under 10 active; activation factor at 5 µM;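 active means activation factor of at least 2 at 5 µM in the primary screen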;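 further: 0 = wells with 2.5 mM tranylcypromine and 1 = vehicle-only wells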
CYP2C9 act = increases human cytochrome P450 2C9 activity. recombinant CYP2C9, luciferin-H conversion, luminescence; stronger effect = higher value; factor 1 = untreated enzyme, 0 = blocked. activation factor at 5 µM. AID 1024. P11712. 96,000 compounds, 1.4% hits;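 active means activation factor of 2 or more for CYP2C9 at a 5 µM dose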;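 further: 0 = sulfaphenazole-blocked wells and 1 = vehicle-only wells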
hDAT+cocaine = modulates human dopamine transporter uptake under cocaine. Q01959. LLC-PK1 hDAT cells, [14C]-dopamine uptake with cocaine IC80; actives deviate in either direction. B-score at 10 µM. 110,000 compounds, 1.3% hits. AID 449768;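 active means Z score or B-score, a plate-position-corrected score, falls beyond the plate's 99.7% confidence bounds, in either direction; inactive means both scores lie inside the 99.7% bounds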;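 further: scored against the spread of the other compound wells on the same plate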
Target sequence (Q01959 whole entry, looked up): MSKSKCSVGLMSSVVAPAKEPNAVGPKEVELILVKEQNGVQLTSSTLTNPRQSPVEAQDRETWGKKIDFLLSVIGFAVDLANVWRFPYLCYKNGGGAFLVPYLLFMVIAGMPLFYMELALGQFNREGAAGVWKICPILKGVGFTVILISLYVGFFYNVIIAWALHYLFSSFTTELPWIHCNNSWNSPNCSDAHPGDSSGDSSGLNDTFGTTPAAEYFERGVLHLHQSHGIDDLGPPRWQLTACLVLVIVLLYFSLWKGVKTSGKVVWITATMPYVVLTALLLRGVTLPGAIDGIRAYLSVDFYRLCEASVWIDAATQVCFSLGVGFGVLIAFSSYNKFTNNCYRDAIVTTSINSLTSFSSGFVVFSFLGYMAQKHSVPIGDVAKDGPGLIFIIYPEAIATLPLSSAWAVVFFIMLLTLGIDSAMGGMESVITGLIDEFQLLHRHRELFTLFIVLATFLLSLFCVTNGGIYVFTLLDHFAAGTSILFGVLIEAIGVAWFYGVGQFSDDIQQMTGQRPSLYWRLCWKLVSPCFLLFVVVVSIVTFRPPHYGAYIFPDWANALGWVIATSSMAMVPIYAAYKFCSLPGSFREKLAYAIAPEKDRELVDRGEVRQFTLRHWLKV
CYP2C9 inhib = inhibitors of human CYP2C9. P11712. CYP2C9 Supersomes, luciferin-H conversion, luminescence. inhibition, % at 5 µM. 96,000 compounds, 20% hits. AID 777;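 active means blocking of liver enzyme CYP2C9 beyond about 50% at 5 µM, limit read from the data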
CYP2C19 inhib = inhibitors of human CYP2C19; inhibition, % at 5 µM; AID 778; CYP2C19 Supersomes, luciferin-H EGE luminescence, 30 min; P33261; 96,000 compounds, 21% hits;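 active means CYP2C19 inhibition above a set limit at 5 µM in the primary screen, cut at about 50% in these data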;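 further: plate controls were negative control wells for no effect and 2.5 mM tranylcypromine positive control for full effect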
D1 mod = D1 dopamine receptor (human) allosteric modulation | P21728 | HEK293 D1, CRE-luciferase, dopamine EC30 potentiation; actives deviate in either direction | B-score at 10 µM | 58,000 compounds, 5.9% hits;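 active means luminescence count or its row- and column-corrected plate score outside the 99.7% band of the plate's sample wells, on either side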
* hit, by the source's call; nt = not tested or not shown.

SMILES	CYP2C19 activ	CYP2C9 act	hDAT+cocaine	CYP2C9 inhib	CYP2C19 inhib	D1 mod
CCOCCCn1c(=S)[nH]c2cc3c(cc2c1=O)OCO3	0.3	0.5	nt	47.5	67.6*	-0.274
COc1ccc(Oc2c(C)oc3c(CN(C)C)c(O)ccc3c2=O)cc1	1	0.9	-0.0206	11.4	2.5	nt
CCOC(=O)c1nnc(-c2ccccc2)nc1Sc1c(Cl)cccc1Cl	0.8	0.4	0.926	57.8*	23.0	nt
CC(C)c1nnc(SCC(=O)NCCC2=CCCCC2)n1N	0.8	0.4	-0.178	60.5*	17.1	nt
COc1cccc(C(=O)CSc2nc3ccccc3n2CC(=O)N(C(C)C)C(C)C)c1	nt	nt	-0.769	nt	nt	nt
CCOC(=O)/C(=N/Nc1ccc(C)cc1)S(=O)(=O)c1ccc(Cl)cc1	0.3	0.1	-1.03	89.8*	69.4*	nt
O=C(O)c1ccccc1CSc1ncn[nH]1	1.1	1.2	0.385	-19.5	-8.2	nt
Cc1nc2ccc(NC(=O)NCCCO)cc2s1	1.2	1.2	0.433	-22.8	-24.6	nt
COc1ccc(CC(=O)N2CC3(C)CC2CC(C)(C)C3)cc1 (stereo not given)	0.6	0.8	-0.0197	18.8	37.2	nt
CCn1cc(C(=O)Nc2ccc(NC(=O)c3ccco3)cc2)c(=O)c2ccc(C)nc21	nt	nt	nt	nt	nt	1.51
O=C(Cc1cccc2ccccc12)NCC1CCCO1 (stereo not given)	0.7	1.1	-0.463	-10.2	32.4	nt
O=C1NN(c2ccccc2)C(=O)C2C3C=CC(C4CC34)C12 (stereo not given)	1	1.2	-0.47	-20.1	-1.9	nt
CC(C)(C)C(=O)C(Oc1cccc2nonc12)n1cncn1 (stereo not given)	0.9	1	-0.512	-2.9	12.0	nt
CN1C(C(=O)NCc2cccc(Br)c2)CC2Cn3c(nc4cc(Cl)c(Cl)cc43)C21 (stereo not given)	nt	nt	0.862	nt	nt	nt
CCC(OC(=O)C1=Cc2ccccc2OC1)C(=O)NC1CCCC1 (stereo not given)	0.7	0.6	-1.66	38.1	25.1	nt
CC(=O)NC(NC(C)=O)c1ccc(N(C)C)cc1	nt	nt	-0.93	nt	nt	nt
CCOC(=O)CSc1nc(-c2ccccc2)nc2c1oc1ccccc12	1.1	1.1	1.06	-6.1	-14.9	nt
CCC(c1nnnn1C(C)(C)CC)N(CCCN1CCOCC1)Cc1cc2cccc(C)c2[nH]c1=O (stereo not given)	0.8	0.8	0.535	18.1	16.3	nt
O=C(Nc1sc2c(c1C(=O)NCc1ccco1)CCCC2)c1ccc2c(c1)OCO2	0.4	0.2	1.5	84.5*	63.3*	0.719
Cc1ccc(C)c(Cn2c(CN(C)Cc3ccccc3)nc3c2c(=O)n(C)c(=O)n3C)c1	0.3	0.1	0.446	92.2*	65.8*	-0.414
COc1ccc(CNC(=O)C2CCCN(S(=O)(=O)c3cnc[nH]3)C2)cc1 (stereo not given)	0.2	0.5	0.269	46.3	77.6*	0.00638
CCc1cc(=O)oc2cc(OCc3nn[nH]n3)ccc12	0.8	0.6	-0.78	39.5	23.3	-0.658
CSc1cccc(-n2c(C)cc(C(N)=O)c2C)c1	0.3	0.8	0.0132	19.4	69.4*	-0.0169
Cc1cccc(-n2ncc3c(NCc4cccs4)ncnc32)c1	0.9	0.5	0.588	50.7*	11.1	nt
CCc1ccccc1NC(=O)CN1C(=O)C2CCCN2c2ncc(Cl)cc21 (stereo not given)	0.4	0.5	-2.03	53.5*	55.0*	nt
SMILES	CYP2C19 activ	CYP2C9 act	hDAT+cocaine	CYP2C9 inhib	CYP2C19 inhib	D1 mod
O=C(Nc1ccc(-c2nc3ccccc3o2)cc1)C1CCCO1 (stereo not given)	0.9	1.3	-0.426	-28.4	7.3	-5.22*
[2H]c1c([2H])c([2H])c(-c2nc(N3CCCCCC3)sc2C(=O)c2ccccc2)c([2H])c1[2H]	0.8	0.9	-0.727	14.1	18.8	nt
Cn1c(SCCC(=O)O)nnc1-c1ccncc1	nt	nt	-0.767	nt	nt	nt
COc1cccc(SCc2noc(C(=O)NCCN(C)C)c2C(=O)NCCN(C)C)c1	nt	nt	-0.666	nt	nt	nt
COc1ccccc1CNC(=O)COC(=O)c1ccc(NC(N)=O)cc1	0.7	1	2.09	-4.3	25.1	-0.696
CCc1ccc(NC(=O)N(C2CCCCC2)C(C)c2cccnc2)cc1 (stereo not given)	0.8	0.8	0.554	15.7	17.0	nt
O=C(c1ccc(Cl)cc1)C1CCN(C(=O)C2CC2)CC1	0.2	1	0.24	1.9	82.7*	nt
Cn1c(=O)cc(SCC(=O)NCCN2CCN(c3ccccc3F)CC2)c2cc(Cl)ccc21	0.7	1.1	0.787	-14.4	33.0	0.082
CCN(C(=O)c1cccc(F)c1)c1ccccc1C	0.2	0.4	-0.0122	61.2*	83.0*	nt
CCCc1cc(=O)[nH]c(SCC(=O)CSc2nc(CCC)cc(=O)[nH]2)n1	0.9	0.3	-0.121	70.1*	11.4	0.94
COCCn1nnnc1C(c1ccc(C)cc1)N1CCN(Cc2ccc3c(c2)OCO3)CC1 (stereo not given)	0.5	0.5	-0.252	51.4*	47.7	-0.0991
COC(=O)C1=C(C)NC(C)=C(C(=O)OC)C1c1ccc(OC(=O)c2ccco2)cc1	0.9	0.4	-0.152	56.7*	12.2	-0.267
COc1cc2c(cc1OC)C(=O)Cc1ccc3c(c1CN(C)CC2)OCO3	nt	nt	-0.0878	nt	nt	nt
CCOC(=O)C1=C(N)Oc2cc(C)[nH]c(=O)c2C1c1ccncc1 (stereo not given)	0.3	0.3	-0.666	74.3*	74.6*	0.467
CC1(C)C(=O)NCCN1C(=O)CCC(=O)O	nt	nt	-0.155	nt	nt	nt
COc1ccc(-n2c(=O)c3ccccc3n(CC(=O)NC3CCCCC3)c2=O)cc1	1	0.9	-1.28	12.9	-3.5	nt
CC1(c2cccs2)CC(c2cccs2)=C(C#N)C(=O)N1 (stereo not given)	0.2	1.6	-0.25	-57.3	79.2*	1.29
CC(=O)Nc1ccc(S(=O)(=O)NC(CC(=O)NCCC2=CCCCC2)C(C)C)cc1 (stereo not given)	0.1	0.7	0.539	31.9	94.9*	0.216
Cc1ccc(NC(=O)CS(=O)CC(=O)N(CC(=O)NC2CCCC2)c2cccc(C)c2C)cc1 (stereo not given)	1	0.5	1.02	48.2	-0.7	-0.321
NC(=S)c1cc2ccc(O)cc2oc1=O	0.7	0.9	nt	12.9	29.0	nt
CC(=O)c1cc(C)ccc1OC(=O)c1cccc2nc(C)oc12	0.4	0.4	0.739	61.1*	57.3*	-0.0736
C=C(C)CN(CC)C(=O)CSc1nc2ncc(Cl)cc2[nH]1	0.1	0.6	0.0388	38.9	91.6*	-0.81
CCC(=O)N1CCN(c2ccc(NC(=O)c3c(F)c(F)c(OC)c(F)c3F)cc2)CC1	1	0.8	-0.157	15.0	0.5	nt
Cn1c(=O)c2c(nc(CN3CCC(C(N)=O)CC3)n2Cc2c(F)cccc2Cl)n(C)c1=O	1	0.7	-0.311	30.9	3.3	0.821
Nc1nc(CSc2nc3ccccc3[nH]2)cs1	0.2	0.6	-0.682	44.5	75.7*	-1.38
CC(=O)c1ccc(NC(=O)N[C@@H](CC(C)C)C(=O)O)cc1	1.1	1.1	0.548	-7.0	-8.5	-0.717
Cc1nc(NCCc2ccc(S(N)(=O)=O)cc2)c2c(C)c(C)sc2n1	1	1.1	-0.56	-5.6	-4.4	nt

Source: PubChem (several laboratories)
